Laboratory results as given in PubChem BioAssay (NCI).
This is part of a sample that, as a whole, favours compounds with a hit. Of some 79,000 tested, about 15% had one in any assay. Activity calls are given as the source filed them. Cut-off read from the data, not from the text of the source: active = growth inhibition above about 70%; inactive = the rest.

Test: NCI Yeast Anticancer Drug Screen. Data for the wt1 strain (AID 149);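 note: 0% = growth of vehicle-treated wt1 cultures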
Conditions: S. cerevisiae wt1 strain (SPY 50644) growth inhibition, active compounds read high
Description: Growth inhibition of yeast strains with defined genetic alterations is measured as a screen for potential anti-cancer activity. Selected strains with alterations in DNA damage repair or cell cycle control were exposed to compounds and growth inhibition was measured relative to vehicle treated controls. The strain used in this assay is wt1

Measured: growth inhibition

N#CCC(=O)N/N=C(\c1ccccc1)C(c1ccccc1)C1(O)C(=O)Nc2c(Cl)ccc(Cl)c21 (stereo not given)
inactive: at 1.2 µM 0% | at 3.7 µM 0% | at 11.0 µM 0% | at 33.0 µM -1% | at 100.0 µM -3%

O=C1/C(=C/c2ccc(Cl)c(Cl)c2)CNC/C1=C\c1ccc(Cl)c(Cl)c1
active: at 100.0 µM 95%
inactive: at 1.2 µM 28% | at 3.7 µM 25% | at 11.0 µM 29% | at 33.0 µM 63%

CC(C)(CN1CCCCC1)C(=O)CC(SCCS(=O)(=O)O)c1ccccc1 (stereo not given)
inactive: at 1.2 µM -63% | at 3.7 µM 1% | at 11.0 µM 0% | at 33.0 µM 4% | at 100.0 µM 10%

Nc1ccc(/C=C/c2ccc3cccnc3c2)cc1
inactive: at 1.2 µM 0% | at 3.7 µM -1% | at 11.0 µM -3% | at 33.0 µM -4% | at 100.0 µM -7%

CNC(=S)N/N=C(/C)CCC/C(C)=N/NC(=S)NC
inactive: at 1.2 µM 1% | at 3.7 µM 35% | at 11.0 µM 48% | at 33.0 µM 45% | at 100.0 µM 44%

BrC1C2CCC3OC3C12 (stereo not given)
inactive: at 1.2 µM 0% | at 3.7 µM 1%
active: at 11.0 µM 96% | at 33.0 µM 98% | at 100.0 µM 99%

O=[N+]([O-])/C=C/c1cc2ccc3ccccc3c2[nH]1
inactive: at 1.2 µM 9% | at 3.7 µM 19% | at 11.0 µM 41%
active: at 33.0 µM 79% | at 100.0 µM 93%

CC(C)OP(=O)(OC(C)C)C(=NCCO)NNc1ccc([N+](=O)[O-])cc1
inactive: at 1.2 µM -6% | at 3.7 µM 1% | at 11.0 µM 6% | at 33.0 µM 7% | at 100.0 µM 29%
